# Measurements as given in ChEMBL document CHEMBL5606460, “ASAP - DENV-2 NS2B-NS3 protease fluorescence single point” (2024).
# About 110 (5.5%) of roughly 2,000 compounds showed an effect of 50% or more. Only a selection was taken, and strong results are over-represented in it overall.
# Target: Genome polyprotein (dengue virus type 2) (UniProt P29990)
# [1] = Thailand/16681/1984, Concentration 25.0 uM, Number of replicates 1.0
smiles,measurement,setting,value
CC(C)Cn1cccc(C(=O)Nc2ccncc2C(F)(F)F)c1=O,inhibition,"Thailand/16681/1984, Concentration 49.5 uM, Number of replicates 2.0, Standard deviation 5.23322293563183 %",-3.89%
same,inhibition,"Thailand/16681/1984, Concentration 99.01 uM, Number of replicates 2.0, Standard deviation 0.16283923825626637 %",-4.73%
same,inhibition,"Thailand/16681/1984, Concentration 198.0 uM, Number of replicates 2.0, Standard deviation 1.971758036933884 %",-6.94%
O=Cc1ccc(N2CCC(C(=O)N3CCN(C(=O)[C@H]4COc5ccccc5O4)CC3)CC2)cc1,inhibition,[1],13%
NCc1cccc(NC(=O)[C@H]2CC(F)(F)CN2C(=O)OCc2ccccc2)c1,inhibition,"Thailand/16681/1984, Concentration 49.5 uM, Number of replicates 2.0, Standard deviation 3.8817212285914895 %",-3.13%
same,inhibition,"Thailand/16681/1984, Concentration 99.01 uM, Number of replicates 2.0, Standard deviation 4.048573795130085 %",-2.21%
same,inhibition,"Thailand/16681/1984, Concentration 198.0 uM, Number of replicates 2.0, Standard deviation 4.090127173867097 %",-1.49%
O=Cc1ccc(N2CCC(C(=O)N(Cc3ccco3)Cc3cccs3)CC2)cc1,inhibition,[1],11%
Cc1cc(CO)c2cccc(NC(=O)c3ccc(N)nn3)c2n1,inhibition,"Thailand/16681/1984, Concentration 49.95 uM, Number of replicates 2.0, Standard deviation 1.176901179972867 %",11%
same,inhibition,"Thailand/16681/1984, Concentration 99.9 uM, Number of replicates 2.0, Standard deviation 1.886285239678155 %",19.5%
C[C@@H](Cc1ccc(C(F)(F)F)cc1)NC(=O)C1CCN(c2ccc(C=O)cc2)CC1,inhibition,[1],8.27%
O=Cc1ccc(N2CCC(C(=O)NCC34CC5CC(CC(C5)C3)C4)CC2)cc1,inhibition,[1],11.8%
c1ccc2[nH]c(CN3CC[C@H](c4c[nH]c5ccccc45)C3)cc2c1,inhibition,"Thailand/16681/1984, Concentration 49.5 uM, Number of replicates 2.0, Standard deviation 0.7608740215940771 %",4.51%
same,inhibition,"Thailand/16681/1984, Concentration 99.01 uM, Number of replicates 2.0, Standard deviation 0.30587350380986955 %",4.39%
same,inhibition,"Thailand/16681/1984, Concentration 198.0 uM, Number of replicates 2.0, Standard deviation 0.6449469231287406 %",3.06%
Cc1c(Br)cnc(NC(=O)C2CCN(c3ccc(C=O)cc3)CC2)c1[N+](=O)[O-],inhibition,[1],13.3%
Cc1nn(Cc2nnc(C(C)C)o2)cc1C1CCNCC1,inhibition,"Thailand/16681/1984, Concentration 49.5 uM, Number of replicates 2.0, Standard deviation 1.2271984598057826 %",-1.09%
same,inhibition,"Thailand/16681/1984, Concentration 99.01 uM, Number of replicates 2.0, Standard deviation 0.3137269789739955 %",-1.28%
same,inhibition,"Thailand/16681/1984, Concentration 198.0 uM, Number of replicates 2.0, Standard deviation 0.585185347191749 %",-1.14%
O=Cc1ccc(N2CCC(C(=O)N3CCN(c4ncccn4)CC3)CC2)cc1,inhibition,[1],13.4%
O=C(N[C@H]1CCOC1)c1cc(Cl)ccc1NS(=O)(=O)c1ccc(Oc2ccccc2Cl)cc1,inhibition,"Thailand/16681/1984, Concentration 49.5 uM, Number of replicates 2.0, Standard deviation 0.8156312071794307 %",64.1%
same,inhibition,"Thailand/16681/1984, Concentration 99.01 uM, Number of replicates 2.0, Standard deviation 0.42939613872644544 %",63.6%
same,inhibition,"Thailand/16681/1984, Concentration 198.0 uM, Number of replicates 2.0, Standard deviation 0.707503298737338 %",53%
O=S(=O)(NC1CCCCC1)c1ccc(Oc2ccccc2Cl)cc1,inhibition,"Thailand/16681/1984, Concentration 49.5 uM, Number of replicates 2.0, Standard deviation 1.7919780415060578 %",0.164%
same,inhibition,"Thailand/16681/1984, Concentration 99.01 uM, Number of replicates 2.0, Standard deviation 2.26588512977007 %",2.51%
same,inhibition,"Thailand/16681/1984, Concentration 198.0 uM, Number of replicates 2.0, Standard deviation 2.2194744531827233 %",5.38%
O=C(NC[C@H]1CCOC1)c1cc(Cl)ccc1NS(=O)(=O)c1ccc(Oc2ccccc2Cl)cc1,inhibition,"Thailand/16681/1984, Concentration 49.5 uM, Number of replicates 2.0, Standard deviation 2.9570930238802475 %",78.1%
same,inhibition,"Thailand/16681/1984, Concentration 99.01 uM, Number of replicates 2.0, Standard deviation 0.09728436725720986 %",83.4%
same,inhibition,"Thailand/16681/1984, Concentration 198.0 uM, Number of replicates 2.0, Standard deviation 0.16101849440059574 %",79%
Cc1cc(CN)c2cccc(Cl)c2n1,inhibition,"Thailand/16681/1984, Concentration 49.95 uM, Number of replicates 2.0, Standard deviation 5.413623438036859 %",-7.74%
same,inhibition,"Thailand/16681/1984, Concentration 99.9 uM, Number of replicates 2.0, Standard deviation 5.696602605148216 %",-7.99%
CN(CCO[Si](C)(C)C(C)(C)C)C(=O)C1CCN(c2ccc(C=O)cc2)CC1,inhibition,[1],11.8%
Cc1cc(CO)c2cccc(Cc3cccc(NC(=O)C(=O)c4ccco4)c3)c2n1,inhibition,"Thailand/16681/1984, Concentration 49.95 uM, Number of replicates 2.0, Standard deviation 2.5499602835301056 %",-0.234%
same,inhibition,"Thailand/16681/1984, Concentration 99.9 uM, Number of replicates 2.0, Standard deviation 0.7837509937910023 %",-0.946%
Cc1cc(C(=O)N2CCN(C(=O)c3cc(C(C)(F)F)n[nH]3)CC2)cc2nn[nH]c12,inhibition,"Thailand/16681/1984, Concentration 49.5 uM, Number of replicates 2.0, Standard deviation 0.5040908488530289 %",1.22%
same,inhibition,"Thailand/16681/1984, Concentration 99.01 uM, Number of replicates 2.0, Standard deviation 0.07028947937337628 %",1.9%
same,inhibition,"Thailand/16681/1984, Concentration 198.0 uM, Number of replicates 2.0, Standard deviation 0.7181064342983147 %",2.65%
O=Cc1ccc(N2CCC(C(=O)N[C@@H](CCO)c3ccccc3F)CC2)cc1,inhibition,[1],11.4%
CNC(=O)[C@H]1CN(S(=O)(=O)c2ccc(Oc3ccccc3Cl)cc2)CCO1,inhibition,"Thailand/16681/1984, Concentration 49.5 uM, Number of replicates 2.0, Standard deviation 0.2669928674711758 %",-4.8%
same,inhibition,"Thailand/16681/1984, Concentration 99.01 uM, Number of replicates 2.0, Standard deviation 0.624095865646037 %",-4.22%
same,inhibition,"Thailand/16681/1984, Concentration 198.0 uM, Number of replicates 2.0, Standard deviation 0.6183745152543801 %",-5.47%
Nc1cccc2c(Cl)ccnc12,inhibition,"Thailand/16681/1984, Concentration 49.95 uM, Number of replicates 2.0, Standard deviation 9.3539447807875 %",25.3%
same,inhibition,"Thailand/16681/1984, Concentration 99.9 uM, Number of replicates 2.0, Standard deviation 4.02175613474424 %",68.2%
Nc1ccnc2c(Cl)cccc12,inhibition,"Thailand/16681/1984, Concentration 49.95 uM, Number of replicates 2.0, Standard deviation 2.736837302484984 %",-9.22%
same,inhibition,"Thailand/16681/1984, Concentration 99.9 uM, Number of replicates 2.0, Standard deviation 4.13445849353631 %",-8.19%
Nc1ccc(Cl)c2cccnc12,inhibition,"Thailand/16681/1984, Concentration 49.95 uM, Number of replicates 2.0, Standard deviation 3.8383177085719704 %",-6.59%
same,inhibition,"Thailand/16681/1984, Concentration 99.9 uM, Number of replicates 2.0, Standard deviation 5.003138959022175 %",-3.71%
CNC(=O)c1cc(Cl)ccc1NS(=O)(=O)c1ccc(C(=O)N(C)C)cc1,inhibition,"Thailand/16681/1984, Concentration 49.5 uM, Number of replicates 2.0, Standard deviation 0.43931539952348436 %",-0.006%
same,inhibition,"Thailand/16681/1984, Concentration 99.01 uM, Number of replicates 2.0, Standard deviation 1.0448066347124485 %",1.16%
same,inhibition,"Thailand/16681/1984, Concentration 198.0 uM, Number of replicates 2.0, Standard deviation 2.436767925477247 %",5.4%
O=Cc1ccc(N2CCC(C(=O)N3CCN(c4ccc(F)cc4F)CC3)CC2)cc1,inhibition,[1],11.4%
